Experimental data: PubChem BioAssay AID1851 (National Center for Advancing Translational Sciences (NCATS), 2009)
About 5,100 (32%) of roughly 16,000 compounds were called active. Another 25% or so got no clear call; they are omitted. The list shows a part of the results. Unmarked numbers belong to inactive results. The call rests on the fitted dose curve; in most records, active means well fitted curve in the direction sought with a large enough effect; inconclusive means small, poorly fitted or top-dose-only effect, or effect the other way; inactive means no such curve, though single readings can be large or run the other way.

Each compound was assayed against Cytochrome P450 3A4 (Homo sapiens) (UniProt P08684) (assay: Cytochrome panel assay with activity outcomes). Conditions: recombinant CYP, pro-luciferin dealkylation, luminescence, p450-cyp3a4; series mostly up to 57.1 µM; activity, negative = inhibition: at the top concentration.
On the % scale 0 is the no-effect control and ±100 the full control effect.

Sequence of Cytochrome P450 3A4 (Homo sapiens) (P08684 whole entry, looked up): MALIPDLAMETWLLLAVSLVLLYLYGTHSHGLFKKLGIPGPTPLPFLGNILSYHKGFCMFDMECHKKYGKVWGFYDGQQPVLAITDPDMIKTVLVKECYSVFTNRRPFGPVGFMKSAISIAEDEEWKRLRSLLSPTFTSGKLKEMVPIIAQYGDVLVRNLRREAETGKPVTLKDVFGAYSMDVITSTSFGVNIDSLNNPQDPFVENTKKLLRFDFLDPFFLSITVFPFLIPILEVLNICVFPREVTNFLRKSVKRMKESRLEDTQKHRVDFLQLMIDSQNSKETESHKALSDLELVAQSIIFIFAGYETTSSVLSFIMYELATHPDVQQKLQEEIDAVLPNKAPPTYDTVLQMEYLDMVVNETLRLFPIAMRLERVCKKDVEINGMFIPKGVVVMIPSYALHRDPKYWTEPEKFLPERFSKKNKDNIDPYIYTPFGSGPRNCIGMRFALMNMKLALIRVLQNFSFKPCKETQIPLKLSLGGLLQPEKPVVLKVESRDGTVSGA

Row | Compound | activity, negative = inhibition | AC50
1 | C[C@H](NC(=O)/C(C#N)=C/c1ccc(O)c(O)c1)c1ccccc1 | – | 3.16 µM (active)
2 | O=C(O)[C@@H](S)[C@H](S)C(=O)O | -14.7% [at 11.4 µM] | –
3 | CCN(CC)c1ccc(NC(=O)c2cnn(CC)c2)cc1 | -22% | –
4 | N[C@@H](Cc1c[nH]c2ccc([N+](=O)[O-])cc12)C(=O)O | -8.71% [at 11.4 µM] | –
5 | COc1ccc2[nH]cc(CCNc3ccnc(-c4ccccc4C(F)(F)F)n3)c2c1 | – | 2 µM (active)
6 | O=C(O)c1nnsc1COCc1ccccc1 | -0.287% [at 11.4 µM] | –
7 | COc1ccc(CNc2ncncc2-c2ccccc2C(F)(F)F)c(OC)c1 | – | 0.316 µM (active)
8 | COc1ncc2ncc(=O)n(C)c2n1 | -13% | –
9 | CC1=C(\C=C/C(C)=C/C=C\C(C)=C\C(=O)O)C(C)(C)CCC1 | -19.6% [at 25.6 µM] | –
10 | Nc1nc(Cl)nc2c1ncn2[C@@H]1O[C@@H](CO)[C@@H](O)[C@H]1O | 3.91% | –
11 | Cc1nc(C(=O)Nc2cccc(Cl)c2Cl)nn1-c1cc(OC(C)C)c(Cl)cc1Cl | -26.4% | –
12 | O=C(Nc1cccc(F)c1)Nc1ccccn1 | -1.91% | –
13 | N[C@@H](C(=O)O)c1cc(O)ccc1Cl | – | 15.8 µM (active)
14 | COc1cccc(Cn2c(=O)c(-c3cccs3)nc3cnc(OC)nc32)c1 | – | 3.98 µM (active)
15 | O=C(NCCO[N+](=O)[O-])c1cccnc1 | -5.81% | –
16 | COC(=O)CCCC(=O)O | -18.6% [at 11.4 µM] | –
17 | O=S(=O)(O)c1cc(N=[N+]([O-])c2cc(S(=O)(=O)O)c3ccccc3c2)cc2ccccc12 | -21.4% [at 11.4 µM] | –
18 | C[N+]1(NCC[N@@+]2(C)CCc3ccccc3C2)CCCCC1 | 0.246% [at 11.4 µM] | –
19 | COc1ccc(OC)c2[nH]c(=O)c(CCNC(=O)c3ccc(S(=O)(=O)N(C)C)cc3)cc12 | -9.76% | –
20 | COc1cccc(Nc2ncc3ncc(=O)n(CCC#N)c3n2)c1 | – | 15.8 µM (active)
21 | Cc1ccc(/C=C/C(=O)N2CC(C)CC(C)C2)o1 (stereo not given) | 9.56% | –
22 | NC(=O)C1(N2CCCCC2)CCN(C(=S)Nc2ccc(Cl)cc2)CC1 | -18% | –
23 | N#Cc1c(Cl)cccc1-n1ccnc1 | – | 1 µM (active)
24 | CCCCN1C(=O)CCC(C(=O)O)C1c1ccccc1 (stereo not given) | 7.8% | –

Row | Compound | activity, negative = inhibition | AC50
25 | Cc1ccc(CN2C(=O)CCC2C(=O)NCc2cccnc2)cc1 (stereo not given) | – | 2.24 µM (active)
26 | CN(C)c1ccc(N=Cc2nc(-c3ccccc3)oc2O)cc1 | – | 14.1 µM (active)
27 | Cc1ccc(NC2c3ncccc3C(=O)N2Cc2ccc(F)cc2)cc1 (stereo not given) | – | 4.47 µM (active)
28 | C[Si](C)(c1ccc(C(=O)O)cc1)c1ccc(C(=O)O)cc1 | -6.28% [at 11.4 µM] | –
29 | Cc1ccccc1-c1nc(N2CCOCC2)c2ccccc2n1 | – | 15.8 µM (active)
30 | OCCN(CO)CO | -1.86% [at 11.4 µM] | –
31 | CCCSc1nc(C)cc(C)c1C(N)=O | 9.69% | –
32 | CCC(Sc1nc(C)cc(=O)[nH]1)C(=O)Nc1nc2c(s1)CCCC2 (stereo not given) | – | 14.1 µM (active)
33 | O=C(CS(=O)(=O)c1cccc(Cl)c1)Nc1ccccc1Cl | – | 6.31 µM (active)
34 | O=C(NCc1ccccc1)C(c1ccc(F)cc1)N(Cc1ccco1)C(=O)c1ccccn1 (stereo not given) | – | 2.24 µM (active)
35 | O=C(NNc1cccc(Cl)n1)Nc1ccccc1Cl | – | 12.6 µM (active)
36 | COC(=O)C1(Cc2ccccc2)C=C2C(=C(C(C)C)C(=O)C2C)CN1 (stereo not given) | – | 7.94 µM (active)
37 | Oc1c(Br)cc(CN(Cc2cc(Br)c(O)c(Br)c2)C2CCCCC2)cc1Br | -9.71% [at 11.4 µM] | –
38 | CN(C)Cc1ccc(O)c(CN(C)C)n1 | -18.2% [at 11.4 µM] | –
39 | CCC(Sc1nc2cc3c(cc2c(=O)n1Cc1ccco1)OCO3)C(=O)Nc1ccccc1OC (stereo not given) | – | 1.58 µM (active)
40 | COc1cccc(Cn2c(=O)c(CCc3ccccc3)nc3cnc(N4CCN(C)CC4)nc32)c1 | – | 15.8 µM (active)
41 | CC(C)(CO)N1CCN(C(=S)Nc2ccccc2)CC1 | -8.25% [at 11.4 µM] | –
42 | C=CCOc1ccc(CNC(C)(C)CO)cc1OCC | 2.18% | –
43 | COc1ccc(S(=O)(=O)N(CC(=O)N2CCCC2)Cc2ccccc2)cc1 | – | 4.47 µM (active)
44 | c1csc(CNc2ncncc2-c2ccc3c(c2)OCO3)c1 | – | inactive
45 | O=C(c1ccccc1)c1ccc(OCCn2cnc3ccccc3c2=O)cc1 | 26.6% [at 2.29 µM] | –
46 | COc1ccc(OC)c(C2C(C(=O)Nc3nc4ccccc4s3)=C(C)NC3=C2C(=O)CCC3)c1 (stereo not given) | – | 2.24 µM (active)
47 | CC(=O)c1cc(C#N)c(Oc2cccc(C(F)(F)F)c2)nc1C | -25% | –
48 | CCc1ccc(NC(=S)N2CCN(c3cccc(C(F)(F)F)c3)CC2)cc1 | -10.7% | –

Row | Compound | activity, negative = inhibition | AC50
49 | Cc1cn([C@H]2C[C@H](O)[C@@H](COC(N)=O)O2)c(=O)[nH]c1=O | -22.2% [at 11.4 µM] | –
50 | COc1cccc(-c2cc(NCc3ccccc3OC)ncn2)c1 | – | 15.8 µM (active)
51 | C[C@H]1C2=C3C(CC[C@H]4C(OCc5ccc(F)cc5C(F)(F)F)OC[C@](C)([C@@H]34)N(C(=O)OC(C)(C)C)C2)C2COC(=O)OCC21 (stereo not given in full) | – | 20 µM (active)
52 | COc1ccc2c(c1)CCc1c(C(=O)N3CCCCCC3)noc1-2 | – | 14.1 µM (active)
53 | Cc1ccccc1NC(=O)C(C)c1cccc(C(=O)c2ccccc2)c1 (stereo not given) | – | 7.94 µM (active)
54 | CCNc1ncc2nc(-c3ccc(Cl)cc3)c(=O)n(C)c2n1 | -10.1% | –
55 | c1ccc(C(c2ccccc2)N2CCC3(CCNCC3)CC2)cc1 | -12.2% | –
56 | CCOc1ccccc1/C=C(\C#N)C(N)=O | -4.52% [at 11.4 µM] | –
57 | COc1ccc(CCN2C(=NC(=O)CCC(=O)O)SC3CS(=O)(=O)CC32)cc1 (stereo not given) | 8.98% | –
58 | COc1ccc(CNc2ccnc(-c3ccccc3Cl)n2)c(OC)c1 | – | 3.16 µM (active)
59 | CCc1cc2c(=O)[nH]cnc2s1 | -7.75% | –
60 | COc1ccc(C(C(=O)NC2CCCC2)N(C(=O)c2snc(-c3ccc(F)cc3)c2N)c2ccccc2)cc1 (stereo not given) | -12% [at 2.29 µM] | –
61 | COc1ccc(CCC(C)NC2C3CC4CC(C3)CC2C4)cc1 (stereo not given) | -2.79% [at 2.29 µM] | –
62 | Cc1cc(SCC(=O)c2ccccc2)nc(SCC(=O)c2ccccc2)n1 | – | 2.82 µM (active)
63 | O=c1[nH]c2cc(Cl)ccc2c(O)c1-c1cccc(Oc2ccccc2)c1 | -19.3% | –
64 | NC(=O)N1c2ccccc2C=Cc2ccccc21 | -8.2% [at 25.6 µM] | –
65 | Cc1noc(C)c1-c1nc(Nc2ccc(F)cc2)c2ccccc2n1 | -19.8% | –
66 | N[C@@H](CS(=O)O)C(=O)O | -3.74% | –
67 | Cc1cnc(CNc2ncncc2-c2ccoc2)cn1 | – | 2 µM (active)
68 | COc1cnc(-c2ccccn2)nc1Sc1c(Cl)cccc1Cl | -4.39% | –
69 | CC(=O)c1cc2c(cc1NC(=O)c1c(-c3ccccc3)noc1C)OCO2 | – | 1.58 µM (active)
70 | COc1cccc(Nc2ncc3nc(C)c(=O)n(CCC#N)c3n2)c1 | – | 12.6 µM (active)
71 | COC(=O)c1cc(Br)c(=O)n(CCc2ccc(O)cc2)c1 | – | 15.8 µM (active)
72 | O=c1c(-c2ccc(F)cc2)nc2cnc(N3CCNCC3)nc2n1C1CC1 | – | 15.8 µM (active)

Row | Compound | activity, negative = inhibition | AC50
73 | CCc1cccc2c(C=C(C#N)C#N)cn(CC(=O)N3CCCC3)c12 | -15.2% | –
74 | CCOc1ccc(N2C(=O)CS/C2=N/NC(=O)COc2ccc3ccccc3c2)cc1 | – | 0.891 µM (active)
75 | Cn1cccc1C(=O)N1CCC2(CC1)CN(c1ccncc1)C2 | -15.8% | –
76 | COc1ccc(O[C@H]2C=C[C@@H](c3ccccc3)O[C@H]2COC(=O)N2CCCCC2)cc1 | -82.7% [at 11.4 µM] | –
77 | Cc1ccc(CCN2CC(C(=O)NCCN3CCOCC3)CC2=O)cc1 (stereo not given) | -12.6% | –
78 | N#C[C@@H](N=Nc1ccccc1C(=O)O)C(N)=O | -6.32% [at 11.4 µM] | –
79 | O=S(=O)(NC1CCN(Cc2ccccc2)CC1)c1cccc2cccnc12 | – | 15.8 µM (active)
80 | O=[N+]([O-])c1ccc2ncccc2c1CCc1c([N+](=O)[O-])ccc2ncccc12 | -12.1% [at 11.4 µM] | –
81 | Nc1nc(-c2cccnc2)cc(-c2cc(-c3cccnc3)nc(N)n2)n1 | -3.62% [at 11.4 µM] | –
82 | CCCCc1[nH]c(=O)c(C#N)c2c1CCCC2 | 5.05% | –
83 | O=C1OCCC1Sc1nnnn1-c1ccccc1 (stereo not given) | -3.46% | –
84 | COC(=O)c1c(-c2cc(OC)c(OC)c(OC)c2)c2ccnc(OCc3ncccn3)c2c(=O)n1Cc1ccnc(C)c1 | – | 15.8 µM (active)
85 | O=C(O)CCc1ccc(-c2ccc(Cl)cc2)n1CCC(=O)O | -1.68% | –
86 | CCCCOc1ccc(C(=O)NCc2ccco2)cc1 | -3.62% | –
87 | O=C(Nc1cccc(Cl)c1Cl)c1snnc1-c1ccccc1 | 13.9% | –
88 | COc1cc(OC)nc(NC(C)=O)n1 | 28.1% | –
89 | COc1cccc2cc(C(=O)CC3(O)C(=O)N(Cc4ccccc4)c4ccccc43)c(=O)oc12 (stereo not given) | – | 7.08 µM (active)
90 | COc1ccc(CN(C(=O)Cc2cccs2)C(C(=O)NC2CCCC2)c2ccncc2)cc1 (stereo not given) | – | 1 µM (active)
91 | CC(=O)Nc1ccc(S(=O)(=O)NC2(C(F)(F)F)NC(=O)N(c3ccc(Cl)cc3)C2=O)cc1 (stereo not given) | 3.14% | –
92 | CC(=O)N(O)CCCCCNC(=O)CCC(=O)N(O)CCCCCNC(=O)CCC(=O)N(O)CCCCCN | -17.3% [at 25.6 µM] | –
93 | Cc1ccc(N(CC(N)=O)C2SC(=O)N(Cc3cccc(C(=O)O)c3)C2=O)cc1 (stereo not given) | 22.1% | –
94 | O=C(c1ccccc1)c1nn(-c2ccccc2)c(=O)cc1C(F)(F)F | 32.3% | –
95 | O=C(CCCn1cnc([N+](=O)[O-])n1)Nc1ccc(Cl)c(Cl)c1 | – | 14.1 µM (active)
